Screening results deposited in PubChem by Sanford-Burnham Center for Chemical Genomics.
CYP2C9 inhib = inhibitors of human CYP2C9; 20% of 96,000 active; P11712; CYP2C9 Supersomes, luciferin-H conversion, luminescence; inhibition, % at 5 µM; AID 777;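 active = blocking of liver enzyme CYP2C9 beyond about 50% at 5 µM, limit read from the data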
CYP2C9 act = CYP2C9 (human) activation. 1.4% of 96,000 active. activation factor at 5 µM. P11712. recombinant CYP2C9, luciferin-H conversion, luminescence; hits give high values; factor 1 = untreated enzyme, 0 = blocked. AID 1024;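 active = activation factor of 2 or more for CYP2C9 at a 5 µM dose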
CD11b adhes enh = CD11b/CD18-fibrinogen binding enhancement. activation, % at 10 µM. K562 CD11b/CD18 adhesion to fibrinogen, ATPlite luminescence. 0.07% of 93,000 active. AID 1499. P05107+P11215;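 active = 10 µM primary screen giving 50% or more activity, confirmed by 40% or more on retest at that dose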
Target sequence (P05107 whole entry, looked up, other chains not shown): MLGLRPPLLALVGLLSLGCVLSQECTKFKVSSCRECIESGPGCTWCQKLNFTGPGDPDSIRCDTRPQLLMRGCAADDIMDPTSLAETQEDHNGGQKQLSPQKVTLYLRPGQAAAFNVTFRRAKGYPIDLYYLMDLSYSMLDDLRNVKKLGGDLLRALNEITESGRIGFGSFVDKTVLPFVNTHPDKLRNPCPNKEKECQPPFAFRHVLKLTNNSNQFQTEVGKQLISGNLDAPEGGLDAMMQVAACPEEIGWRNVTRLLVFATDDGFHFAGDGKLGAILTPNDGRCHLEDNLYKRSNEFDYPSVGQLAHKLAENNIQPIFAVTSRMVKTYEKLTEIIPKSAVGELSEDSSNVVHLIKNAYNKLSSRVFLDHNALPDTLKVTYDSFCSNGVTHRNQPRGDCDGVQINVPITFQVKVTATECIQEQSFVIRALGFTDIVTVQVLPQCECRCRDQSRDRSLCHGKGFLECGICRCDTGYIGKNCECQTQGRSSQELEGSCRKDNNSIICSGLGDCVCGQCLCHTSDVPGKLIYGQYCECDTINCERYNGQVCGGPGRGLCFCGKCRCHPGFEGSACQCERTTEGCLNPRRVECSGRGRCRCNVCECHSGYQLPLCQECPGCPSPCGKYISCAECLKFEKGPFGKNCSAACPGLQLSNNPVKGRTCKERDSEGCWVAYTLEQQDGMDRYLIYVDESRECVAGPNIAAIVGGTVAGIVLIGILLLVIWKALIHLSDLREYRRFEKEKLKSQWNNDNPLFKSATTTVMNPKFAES
CYP2C19 act = cytochrome P450 2C19 (human) activation | recombinant CYP2C19, luciferin-H EGE luminescence; hits give high values; 0 = fully inhibited enzyme, 1 = untreated enzyme | activation factor at 5 µM | P33261 | 96,000 tested, under 10 active;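 active = activation factor of at least 2 at 5 µM in the primary screen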
CYP2C19 inh = human CYP2C19 inhibition; CYP2C19 Supersomes, luciferin-H EGE luminescence, 30 min; inhibition, % at 5 µM; 21% of 96,000 active; AID 778;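 active = CYP2C19 inhibition above a set limit at 5 µM in the primary screen, cut at about 50% in these data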
CD11b adhes inh = blocks human CD11b/CD18 adhesion to fibrinogen; P05107+P11215; K562 CD11b/CD18 adhesion to fibrinogen, ATPlite luminescence; Mn2+ added to activate the integrin; inhibition, % at 10 µM; 0.54% of 93,000 active; AID 1497;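 active = primary inhibition of 50% or more at 10 µM, then 40% or more on retest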
Numbers stand for hits; n = inactive; x = no result given. Compounds with a hit are over-represented: about 28% of the library has one in this group of screens.

SMILES | CYP2C9 inhib | CYP2C9 act | CD11b adhes enh | CYP2C19 act | CYP2C19 inh | CD11b adhes inh
COc1ccccc1N1CCN(C(=O)C2CCC(Cn3c(=S)[nH]c4ccccc4c3=O)CC2)CC1 (stereo unspecified) | n | n | n | n | n | n
NC(=O)CN1C(=O)C2C3C=CC(C3)C2C1=O (stereo unspecified) | n | n | n | n | n | n
CCC(O)CNC(=O)NC(=C(Cl)Cl)c1ccc(C)c(F)c1 (stereo unspecified) | x | x | n | x | x | n
COc1ccc(CNC(=O)CN2CCC(C(=O)c3ccc(OC)cc3)CC2)cc1 | 70 | n | n | n | 63 | n
O=C(C1CC1)N1CCc2cc(S(=O)(=O)N3CCOCC3)ccc21 | n | n | x | n | n | x
CC(=O)c1cccc(NC2c3ncccc3C(=O)N2Cc2ccco2)c1 (stereo unspecified) | n | n | x | n | 83 | x
COCCCn1c(SCc2ccccc2)nc2cc(OC)c(OC)cc2c1=N | 63.5 | n | x | n | 53.8 | x
COc1ccccc1C(=O)Nc1sc2c(c1C(=O)NCc1ccco1)CCCC2 | 84 | n | n | n | n | n
COc1ccc(CONS(=O)(=O)c2ccc(NC(C)=O)cc2)cc1Cl | n | n | x | n | 53 | x
O=C(CN1CCN(Cc2ccccc2F)C1=O)NCc1cccnc1 | n | n | n | n | n | n
O=C(NCCN1CCCC1)c1ccc(Cn2c(=S)[nH]c3cc4c(cc3c2=O)OCO4)cc1 | n | n | n | n | n | n
O=C(c1cccnc1)N1CCN(Cc2ccccc2Br)CC1 | n | n | n | n | 80 | n
CCn1cc(S(=O)(=O)CC(=O)Nc2ccc(C)cc2)c2ccccc21 | n | n | n | n | 90 | n
CCCCCCCOc1ccc(OC(=O)c2cccnc2)cc1 | 76.8 | n | n | n | 66.0 | n
O=[N+]([O-])/C=C/c1cn(Cc2ccc(F)cc2)c2ccccc12 | n | n | x | n | n | x
CCCc1nc(SCc2ccccn2)c2c(=O)n(C)c(=O)n(C)c2n1 | 71 | n | n | n | n | n
COC(=O)NCc1ccc(CNC(=O)OC)cc1 | n | n | n | n | n | n
CC(C)NC(=S)N/N=C/c1cccs1 | n | n | n | n | 81.7 | n
Cc1cc(NC(=O)CSc2cn(CCNC(=O)c3ccc(F)cc3)c3ccccc23)no1 | 75 | n | n | n | 64 | n
CCOC(=O)c1c(NC(=O)CSc2nncs2)sc(C)c1C | n | n | x | n | n | x
Cc1ccc(OCCNS(=O)(=O)c2ccc(N3CCCC3=O)cc2)cc1C | n | n | x | n | n | x
O=C(c1ccccc1)c1ccc(OCC(O)CN2CCN(Cc3ccccc3)CC2)cc1 (stereo unspecified) | n | n | n | n | n | n
CCCOC(=O)c1ccc(NS(=O)(=O)c2cccs2)cc1 | 100 | n | n | n | n | n
OC1(c2ccc3ccccc3c2)CCN(Cc2ccccc2)C1 (stereo unspecified) | n | n | n | n | 80 | n
O=C(NCC(=O)N1CCN(c2ncccn2)CC1)c1cccs1 | n | n | n | n | 59 | n
SMILES | CYP2C9 inhib | CYP2C9 act | CD11b adhes enh | CYP2C19 act | CYP2C19 inh | CD11b adhes inh
COC(=O)Nc1nc2c(C)cccc2s1 | n | n | n | n | n | n
CO/N=C/NC(=O)c1c(OC)ccnc1Oc1cccc(C(F)(F)F)c1 | n | n | n | n | 58.3 | n
CCOC(=O)c1ncn2c1C(=O)OC2(C)C | n | n | n | n | n | n
COc1ccc(/C=N\NC(=O)COc2ccc(C(C)(C)C)cc2)cc1Cn1nc(C)cc1C | 95 | n | n | n | 53 | n
CCCN(CC1CC1)S(=O)(=O)c1ccc(-n2cnnn2)c(OC)c1 | n | n | n | n | 100.4 | n
O=C1CCc2cc(S(=O)(=O)N3CCCC3C(=O)NC3CCCCCCC3)ccc2N1 (stereo unspecified) | 81 | n | n | n | n | n
O=C(COC(=O)c1ccccc1NC(=O)c1ccco1)NC1CCCCC1 | n | n | n | n | n | n
O=C(Nc1sc2c(c1C(=O)NC1CCCCC1)CCC2)c1ccco1 | n | n | n | n | n | n
COCCCNC(=O)CN(c1ccc(OC)cc1)S(=O)(=O)c1ccc(NC(C)=O)cc1 | n | n | n | n | n | n
COCc1[nH]nc2c1C(c1ccc(OC)c(OC)c1)C(C#N)=C(N)O2 (stereo unspecified) | n | n | n | n | n | n
COC(=O)c1ccccc1NC(=O)c1ccc(COc2ccccc2)o1 | n | n | n | n | n | n
CCOC(=O)c1c(C)oc2ccc(NS(=O)(=O)c3cccs3)cc12 | 79 | n | n | n | 64 | n
Cc1ccc(C(=O)NCC(=O)N2CCN(c3ncccn3)CC2)s1 | 72 | n | n | n | n | n
COc1ccc(CCNC(=O)CN(c2ccc(OC)c(OC)c2)S(C)(=O)=O)cc1 | 80 | n | n | n | n | n
O=C(CSc1cccc(C(F)(F)F)c1)N1CCN(S(=O)(=O)c2ccccc2)CC1 | n | n | n | n | 59 | n
COc1ccc(N(C(=O)c2cccc([N+](=O)[O-])c2)S(=O)(=O)c2ccc3c(c2)n(C)c(=O)n3C)cc1 | n | n | n | n | n | n
COc1cc(N=c2ssnc2Cl)cc(OC)c1 | 100 | n | n | n | n | n
C=C1CC(C)OC(c2ccccc2OCC(O)CN2CCCCC2)C1 (stereo unspecified) | n | n | n | n | n | n
Cn1c(=O)cc(NCc2ccccc2)[nH]c1=O | n | n | n | n | n | n
CC(C)(C)n1nnnc1CN(Cc1cccnc1)Cc1ccccc1Cl | n | n | n | n | 88.1 | n
CCOC(=O)c1[nH]c(C)c(C(=O)Nc2ccc(Cl)cc2)c1C | n | n | n | n | n | n
CCC1(c2ccc(F)cc2)NC(=O)N(CC(=O)N2CCOCC2)C1=O (stereo unspecified) | n | n | n | n | n | n
O=C(COC(=O)c1ccccc1NCc1ccco1)Nc1ccc2c(c1)OCO2 | n | n | n | n | n | n
O=C(Cn1c(=O)oc2cc(S(=O)(=O)N3CCCCCC3)ccc21)NC1CCCCC1 | n | n | n | n | n | n
COc1ccccc1-n1c(SCC(=O)NC2CCS(=O)(=O)C2)nc2cc([N+](=O)[O-])ccc21 (stereo unspecified) | x | x | n | x | x | n
SMILES | CYP2C9 inhib | CYP2C9 act | CD11b adhes enh | CYP2C19 act | CYP2C19 inh | CD11b adhes inh
Cc1ccccc1NC(=O)CSc1nc(N2CCCCC2)nc(N2CCCCC2)n1 | n | n | x | n | n | x
Cc1nnc(NC(=O)c2sc3ccccc3c2Cl)s1 | 55 | n | n | n | n | 70
CC(Oc1ccccc1)C(=O)N1CCCc2ccccc21 (stereo unspecified) | 55.5 | n | n | n | 90.8 | n
CCc1cc(=O)oc2cc(C)cc(OC(=O)c3ccco3)c12 | n | n | n | n | 66 | n
CCCCC(=O)NC(Nc1cc(C)ccn1)(C(=O)OCC)C(F)(F)F (stereo unspecified) | n | n | x | n | 72 | x
CC(C)c1ccc(NC(=O)CSc2nnc(-c3ccccn3)n2C)cc1 | n | n | n | n | n | n
